Hits are enriched below; roughly 12% of the tested compounds scored in any of these assays.
Shiga inhibitor: blocks Shiga toxin action in Vero cells | Vero cells, Shiga toxin protein synthesis inhibition reporter | inhibition, % at 38.7 µM | 290,000 compounds, 9.2% hits; in the data active = inhibition mostly above about 28%, no sharp cut-off; inactive = mostly below about 43%; also: 0% is about no effect
LASV entry inh: inhibitors of Lassa virus binding or cell entry; Lassa virus pseudotype entry inhibition, cell reporter; Potency, µM (highest dose often 37.9 µM), without a hit: at the highest dose activity change, negative = inhibition, most hits filed as inhibitors; 300,000 compounds, 1.2% hits; calls by dose curve; tested in HEK293 cells; also: potency is read from the fitted curve at half-maximal effect; % is scaled to controls: 0 for no effect and ±100 for the full control effect; nearly all actives have a fitted effect of over 50% in size
Marburg entry inh: Marburg virus entry inhibition; Marburg virus pseudotyped entry inhibition, cell reporter; Potency, µM (top dose mostly 37.8 µM), without a hit: at the highest dose activity change, negative = inhibition, hits mostly inhibitors; 300,000 compounds, 1.8% hits; AID 540276; calls by dose curve; tested in HEK293 cells; also: potency is read from the fitted curve at half-maximal effect; % is scaled to controls: 0 for no effect and ±100 for the full control effect
Cycloheximide cs: counter-screen hit for Shiga toxin inhibitors, cycloheximide; cell reporter, cycloheximide protein synthesis inhibition counterscreen; max response, %; 300,000 compounds, 12% hits; AID 2314; in the data active = max response mostly above about 13%, no sharp cut-off; inactive = mostly below about 14%; also: read at 38.3 µM for the half of the compounds with a filed dose; 0% is about no effect
Active calls of the source: *; ? = inconclusive; / = no result shown; [ ] = another dose, or the depositor's remark.

SMILES | Shiga inhibitor | LASV entry inh | Marburg entry inh | Cycloheximide cs
COc1ccc2c(c1)O/C(=C\c1sccc1C)C2=O | 122.9 | 29.8% | 10.4% | 23.7*
O=C(COC(=O)c1ccc(F)c(S(=O)(=O)N2CCCCC2)c1)NCc1ccc(F)cc1 | -5.2 | -1.0% | -3.3% | -1.4
CC1CCC2(CC1)NC(=O)N(Cc1cc(=O)n3ccsc3n1)C2=O (stereo not drawn) | -1.3 | 6.2% | 7.9%[46.1 µM] | -2.7
CCc1ccc(/C=C/C(=O)C2C(=O)c3ccccc3C2=O)cc1 | 54.2 | 2.31µM* | ? | 11.7
O=C(Nc1ccc(S(=O)(=O)N2CCOCC2)cc1)c1ccc(Cl)c([N+](=O)[O-])c1 | / | 5.5%[46.1 µM] | ? | /
COC(=O)C1=C(C(=O)OC)[C@@H]2N(C)c3ccccc3[C@@]23C[C@@H](C(=O)OC)N(C(=O)Nc2cccc(C#N)c2)C3=N1 | / | / | 27.4%[14.2 µM] | /
CCn1nc(C(=O)OCC(=O)Nc2nc(-c3ccc(OC)cc3)cs2)c2ccccc2c1=O | 49.8* | ? | ? | 46.4*
O=C(c1ccc(CS(=O)(=O)Cc2ccccc2)cc1)N1CCCCC1 | -8.7 | 3.3%[46.1 µM] | 6.9%[46.1 µM] | 1.1
CC(C)C(=O)Nc1nc2cc3c(cc2s1)OCO3 | 76.8* | / | / | 26.1*
CC1CCCN(CCCNC(=O)c2cc3c(s2)-c2ccccc2OC3)C1 (stereo not drawn) | -5.2 | ? | 3.16µM* | -4.2
N#C/C(=C(/O)COc1ccc(Cl)cc1)c1nc2ccccc2s1 | -3.7 | ? | 1.8%[46.1 µM] | -0.7
Cn1c(=O)oc2cc(S(=O)(=O)CCC(=O)Nc3ccccc3)ccc21 | -6.6 | / | / | -9.6
CN(C)/C=C/C(=O)c1ccc(Cl)c([N+](=O)[O-])c1 | 28.2 | -0.2% | -8.5%[46.1 µM] | 20.5*
CCCNCC(O)COc1ccccc1C(=O)CCc1ccccc1 (stereo not drawn) | -15.7 | ? | 9.2µM* | -4.5
O=C(CCCOc1ccc(Cl)cc1Cl)Nc1ccccc1C(=O)O | 84.0* | ? | 3.16µM* | 42.5*
O=C(c1cnc(Cl)c(Cl)c1)N1CCC(Cc2ccccc2)CC1 | -18.5 | 0.8% | ? | 1.7
Cn1nc(CSc2ccccc2)c(C=O)c1Cl | 55.7 | -20.1% | -20.6%[46.1 µM] | 40.8*
O=C(N=C1SC2CS(=O)(=O)CC2N1c1cccc(Cl)c1Cl)C1CC1 (stereo not drawn) | 9.0 | / | / | -2.8
CC(C=NNc1ccc([N+](=O)[O-])cn1)=Cc1ccccc1 | / | ? | 7.9%[46.1 µM] | /
CC(NC(=O)C(=O)N/N=C/c1ccccc1)c1ccccc1 (stereo not drawn) | 25.2 | / | / | 7.6
CCN1C(=NCCCCO)NC(c2cccc(C(F)(F)F)c2)C(C(=O)OC)=C1C (stereo not drawn) | / | / | -18.6%[14.2 µM] | /
Cc1cc2c(cc1S(=O)(=O)CCC(=O)NCCc1ccccc1)OCC(=O)N2 | 1.7 | -0.4%[46.1 µM] | / | -0.6
COc1ccc(NC(=O)C2CCCN(c3ncccn3)C2)cc1 (stereo not drawn) | 92.2* | ? | ? | 29.7*
COc1cc2[nH]c(C(=O)N(C)Cc3ccccc3)cc2c(OC)c1OC | -5.8 | / | / | 1.4
CNc1nnc(CSc2nc3ccccc3s2)s1 | 84.3* | 5.0% | 3.0% | 21.9*
SMILES | Shiga inhibitor | LASV entry inh | Marburg entry inh | Cycloheximide cs
COc1ccc(NC(=O)C(C)n2nc(-c3cc(C)ccc3C)c3c(c2=O)CCCC3)cc1 (stereo not drawn) | / | -17.2%[46.1 µM] | ? | /
COc1ccc(C(=O)Nc2ccnc(-c3cccnc3)n2)cc1 | 50.4 | / | / | 13.6
O=C(O)C1=CC(=C(c2ccc(O)c(C(=O)O)c2)c2ccc(O)c(C(=O)O)c2)C=CC1=O | / | ? | 0.445µM* | /
CCCCOC(=O)n1c(=S)oc2cc(Cl)ccc21 | 100.6* | 17.4% | -2.9% | 23.6*
Cc1ccccc1NC(=O)Cc1nnc(N)s1 | 9.4 | ? | 18.6% | -3.7
CC(=O)Oc1ccc2c(=O)c(-c3ccccc3)coc2c1 | 80.4* | ? | ? | 38.5*
COc1cc(Nc2nc(SCC(=O)c3ccc(Br)cc3)nc3ccccc23)cc(OC)c1 | / | -21.9%[46.1 µM] | / | /
O=C(O)c1ccc(Nc2nc3c(s2)CCCC3)cc1 | -31.9 | / | / | -5.1
CN(C)C1(CNC(=O)C2CCN(S(=O)(=O)c3ccccc3C(F)(F)F)CC2)CCCCC1 | -13.1 | 1.3% | 4.8% | -4.0
CC(C)C[C@@H](NC(=O)[C@@H](O)[C@H](N)Cc1ccccc1)C(=O)O | 34.3* | / | / | 40.5*
Nc1nc(Cl)nc2c1ncn2[C@@H]1O[C@H](COP(=O)(O)OP(=O)(O)OP(=O)(O)O)[C@@H](O)[C@H]1O | / | -17.7% | -25.8% | /
CC(C)CNC(=O)C(=O)NNC(=O)c1ccco1 | -3.5 | 13.8% | -25.8%[46.1 µM] | 0.9
COc1ccc(C(=O)n2c(-c3ccco3)nc3ccccc32)cc1 | 36.5 | -25.9% | -22.3% | 30.6*
C[C@H]1CN(c2ccccc2)C(=O)[C@H]1CC(=O)Nc1ccc(Br)cc1 | / | -4.0%[46.1 µM] | / | /
COc1ccc(-n2nnc3c(SCC(=O)NCc4ccco4)ncnc32)cc1 | 19.9 | -3.1% | ? | 19.1*
COc1ccc(-c2noc(CN3CCOCC3)n2)cc1OC | 33.8 | -3.5% | ? | 9.3
c1cc2c(cc1-n1cnnn1)OCO2 | 44.6 | 15.2%[46.1 µM] | -1.1%[46.1 µM] | -0.7
CC1CCCCN1C(=O)CSc1nc2ccsc2c(=O)n1Cc1ccccn1 (stereo not drawn) | 39.9* | ? | 15.4% | 13.9
Cc1ccc(C)c(OCc2cc(C(=O)N(C)Cc3nccn3C)no2)c1 | 38.5 | 7.7% | ? | 29.5
CC(=O)NC1(C(F)(F)F)C(=O)Nc2c1c(=O)n(C)c(=O)n2C (stereo not drawn) | -7.9 | 14.5% | ? | -0.1
O=C1Nc2ccccc2S/C1=C/c1cccs1 | 62.0* | -3.6%[46.1 µM] | 9.1%[46.1 µM] | 27.8*
Cc1ccc(OCc2cc(C(=O)NCC(C)c3ccccc3)no2)cc1C (stereo not drawn) | 1.7 | -2.9% | -15.8% | 12.8
O=[N+]([O-])c1ccc(S(=O)(=O)N2CCN=C2SCc2cccnc2)cc1 | -0.8 | ? | 1.6%[46.1 µM] | 15.4
CNc1ncc(C(=O)c2ccc(Cl)c(Cl)c2)s1 | 94.1* | ? | ? | 37.7*
C=CCOC(=O)C(C(=O)CC)C(NC(=O)OC)c1ccc(F)cc1 (stereo not drawn) | / | / | -24.9%[14.2 µM] | /
SMILES | Shiga inhibitor | LASV entry inh | Marburg entry inh | Cycloheximide cs
S=C(NCCc1ccccc1)NCC(c1ccco1)N1CCCCC1 (stereo not drawn) | 9.0 | ? | ? | 14.9*
CN(C)CCN(C(=O)c1ccc(S(=O)(=O)N(C)c2ccccc2)cc1)c1nc2cc3c(cc2s1)OCCO3 | 61.5* | -0.1% | -7.8% | 22.0*
CN(C)c1nc(N(C)C)nc(N(C#N)CN2C(=O)c3ccccc3C2=O)n1 | 32.9 | / | -4.9% | -0.5
CCOC(=O)CSC1=NC(=O)/C(=C/c2ccc(OC)cc2)S1 | 61.4* | ? | ? | 22.1*
O=C(NCCCc1ccccc1)c1ccccc1 | 75.9* | ? | 20.5% | 39.8*
CCOc1ccc(/C=C(\C#N)c2nc(-c3cc4ccccc4oc3=O)cs2)c(OCC)c1 | / | 13.4%[46.1 µM] | / | /
COc1ccccc1CNc1nc(C)c(C(C)=O)s1 | 61.3* | -14.0%[46.1 µM] | 19.5%[46.1 µM] | 43.4*
Cc1nc(C(F)(F)F)ccc1C(=O)NCC(O)c1ccccc1 (stereo not drawn) | 70.7* | / | / | 45.4*
CCCCC(=O)Nc1nnc(S(=O)(=O)N(C)Cc2ccc(Cl)cc2)s1 | / | 17.7%[46.1 µM] | / | /
O=C1OCc2ccc(NC(=O)c3ccccc3C(=O)O)cc21 | 57.7* | / | / | 34.5*
CCOC(=O)C1=NN(c2ccc(Cl)cc2)C(=O)C1 | 121.1* | / | / | 57.0*
COc1ccc(-c2nsc(SCC(=O)NCc3ccc4c(c3)OCO4)n2)cc1 | -12.3 | ? | 6.2% | -3.1
O=C(c1ccc(-c2ccc([N+](=O)[O-])cc2)o1)N1CCCCC1 | 92.6* | -27.0% | 2.9% | 43.4*

High-throughput results from PubChem BioAssay.
